Data on 66 compounds can be found in PubChem BioAssay AID2289 (National Center for Advancing Translational Sciences (NCATS), 2010).

Among all 340,000 compounds or so, about 3,300 (0.97%) were called active. Another 9% or so got no clear call; they are omitted. Calls follow the shape of the dose curve; as a rule, active = well fitted inhibition curve with a large enough effect; inconclusive = small, poorly fitted or top-dose-only effect, or effect the other way; inactive = flat fitted curve, though single readings scatter. The list shows a part of the results.
Potency is read from the fitted curve at half-maximal effect.

This test is described as follows: qHTS Assay for Modulators of miRNAs and/or Inhibitors of miR-21. Also: nearly all actives have a fitted effect of over 55% in size. The following applies: HeLa miR-21-FLuc reporter, luciferase luminescence, 48 h; actives lower the signal. An excerpt: MLSCN Grant: 1 R21 NS059478-01 Assay Provider: Qihong Huang, The Wistar Institute NCGC Assay Overview: MicroRNAs (miRNAs) are endogenously encoded small (~20-25 nucleotides), nonprotein-coding RNAs that are involved in post-transcriptional repression of target messenger RNAs (mRNAs) (Le and Hannon, 2004). Estimated to be involved in the regulation of 30% of all protein-coding mRNAs (Filipowicz et al., 2008), miRNAs play a significant role in many biological processes including cellular differentiation and tissue development (Ghildiyal and Zamore, 2009).
NCGC Assay Protocol Summary: Reagents: HeLa cells stably expressing firefly luciferase (FLuc) under the control of a CMV promoter (upstream) and a miR-21 binding sequence directly downstream of the gene. These cells endogenously express miR-21. Control compounds used were compound C3 (provided by collaborator), N6-phenyladenosine (MP Biomedicals, 0215379625), and DMSO. Assay Summary: 6uL of HeLa miR-21-FLuc cells in assay buffer (DMEM, Invitrogen #21063-029; 10% FBS, HyClone #SH30071.03) were dispensed at 2000cells/well (3.3 x 10^5 cells/mL) into Greiner solid-white TC-treated 1536-well plates using a Multidrop Combi (Thermo Fisher Scientific). Plates were incubated for one hour at 37 degree Celsius, 95% humidity, 5% CO2. These assay plates were then treated with 23nL of compound or DMSO using a Kalypsys pin tool, which allows for delivery of a 24-point titration of each compound to the assay plate, with a final compound concentration ranging from approximately 40uM to 5pM. Assay plates were then incubated for 48 hours. After incubation, plates were allowed to come to RT for one hour prior to delivery of 3uL of 3X luciferase detection reagent. After a 15 minute incubation to allow for cell lysis, luciferase activity was measured using a ViewLux CCD imager (PerkinElmer), with an average exposure time of 2-12 seconds. Keywords: NIH Roadmap, MLPCN, MLSMR, qHTS, miR-21, microRNA, firefly luciferase, FLuc.
(qHTS replaces the single test concentration by a dilution series.)
In the case of `C=CCNc1nc(Nc2ccccc2F)nc(OCC)n1`, the Potency was 5.85 µM (active).

Take `Cc1nn(-c2nc3ccccc3[nH]2)c(N)c1-c1ccccc1`: the Potency is 0.414 µM (active).

Turning to `Cn1c(CCN2CCCCCC2)nc2cc(NC(=O)Nc3ccccc3)ccc21`, the Potency was 7.36 µM (active).

As for `COc1ccc(-c2coc3cc(O)cc(O)c3c2=O)cc1OC`, the Potency is 13.1 µM (active).

Turning to `CCn1c(C)nc2cc(C(=O)NNC(=S)Nc3ccccc3)ccc21`, the Potency was 0.927 µM (active).

Take `Cc1cc(C)c(C#N)c(SCc2cn3ccccc3n2)n1`: the Potency is 18.5 µM (active).

On to `Cc1ccc(N/C=C/C(=O)c2ccccc2)cc1Br`, for which the Potency is 0.369 µM (active).

`CSc1nc(N)n2nc(-c3ccc(Cl)cc3)cc2n1`: the Potency is 0.826 µM (active).

As to `O=C(CNC(=O)c1ccc(F)cc1)c1ccc(Cl)cc1`, the Potency is 3.69 µM (active).

On to `COCCNc1oc(-c2ccc(Cl)cc2)nc1C#N`, for which the Potency was 9.27 µM (active).

Consider `Cc1c(/C=C/C(=O)c2ccccc2O)cnn1C`, for which the Potency was 3.69 µM (active).

Regarding `Cc1nnc(NC(=O)c2cc3ccccc3o2)s1`, the Potency was 8.26 µM (active).

For the compound `CCCC(=O)N(CCN1CCOCC1)c1nc2cc(C)c(C)cc2s1`, the Potency is 2.33 µM (active).

`COc1cccc2cc(-c3nc(-c4ccccc4F)no3)c(=O)oc12`: the Potency is 0.185 µM (active).

On to `COc1ccc(C(=O)Nc2ccc(Cl)c(Cl)c2)c(OC)n1`, for which the Potency was 0.355 µM (active).

For `Cc1ccc(-c2nc3ccccc3s2)cc1NC(=S)NC(=O)c1cccc2ccccc12`, the Potency is 4.65 µM (active).

`Cc1ccc(Nc2nc(N)c([N+](=O)[O-])c(NCCO)n2)cc1C`: the Potency was 13.1 µM (active).

Take `COc1cc2c(cc1OC)CN(c1ncccc1[N+](=O)[O-])CC2`: the Potency was 18.5 µM (active).

For the compound `Cc1cc(-c2ccccc2)nc(-c2ccccc2)c1C`, the Potency was 7.36 µM (active).

With `O=C(N/N=C/C=C/c1ccccc1)c1cccs1`, the Potency was 7.36 µM (active).

With `CCc1ccc(N2C(=O)Cc3c2nc(N)c(C#N)c3N)cc1`, the Potency is 16.5 µM (active).

As to `Cc1cc2nc(-c3cccc(NC(=O)COc4ccc(C(C)C)cc4)c3)oc2cc1C`, the Potency is 0.369 µM (active).

For `CCOCCCNC(=O)c1cccc(OC2CCN(S(C)(=O)=O)CC2)c1`, the Potency was 5.85 µM (active).

Turning to `Cc1ccsc1C(=O)NNC(=O)C1CC=CCC1C(=O)O` (stereo unspecified), the Potency was 4.65 µM (active).

In the case of `CCN(CC)CCN(C(=O)c1ccc2ncsc2c1)c1nc2cc3c(cc2s1)OCO3`, the Potency was 1.04 µM (active).

Consider `COc1cc2ccccc2cc1C(=O)Nc1ccc(N2CCN(C)CC2)cc1`, for which the Potency was 7.36 µM (active).

With `Cc1ccc(OCC(=O)Nc2ccon2)c([N+](=O)[O-])c1`, the Potency is 6.56 µM (active).

`CN(C)c1ccc(/C=C(/C#N)C(=O)NCc2ccccc2)o1`: the Potency was 14.7 µM (active).

For the compound `O=C(/C=C/Nc1ccc(F)c(F)c1)c1ccc(Br)cc1`, the Potency was 1.85 µM (active).

Take `O=C(Nc1ccc(Br)cc1)C1Cc2ccccc2O/C1=N\O` (stereo unspecified): the Potency is 7.36 µM (active).

For the compound `COc1ccc(C(C#N)N2N=C(c3ccccc3)CC2c2ccccc2)cc1OC` (stereo unspecified), the Potency was 10.4 µM (active).

In the case of `COc1ccc(NC(=O)Nc2nnc(-c3ccco3)s2)cc1`, the Potency was 0.927 µM (active).

Take `O=C(O)c1ccc(N/N=C/c2ccnc3ccccc23)cc1`: the Potency is 3.69 µM (active).

Regarding `O=C(O)c1ccc(-c2nnc(-c3ccccc3)o2)cc1`, the Potency is 0.329 µM (active).

For `c1ccc(CCn2nnc3ccccc32)cc1`, the Potency is 14.7 µM (active).

As for `COc1ccc(-n2cnc3cc(N)ccc32)cc1`, the Potency was 14.7 µM (active).

For `Cc1nc(C#N)c(N/N=C/c2cccc(Cl)c2)o1`, the Potency is 7.36 µM (active).

As to `Cc1ccc(N=C2NC(=O)/C(=C\c3cccs3)S2)cc1C`, the Potency was 10.4 µM (active).

As to `O=C1c2ccccc2-c2nc3ccccc3cc21`, the Potency is 1.47 µM (active).

On to `CCCNC(=O)c1c(Cl)cnn1-c1ccc(C)cc1`, for which the Potency was 4.14 µM (active).

For `O=C1/C(=C\c2cccs2)Sc2ccc3ccccc3c21`, the Potency was 0.521 µM (active).

For `COc1ccccc1OCCCOc1ccc([N+](=O)[O-])cc1Cl`, the Potency is 7.36 µM (active).

Regarding `CN(C)/C=N/c1sc2c(c1C#N)CCCCC2`, the Potency is 5.21 µM (active).

`COc1ccc(N/C=C/C(=O)c2ccc(Cl)cc2)cc1`: the Potency is 1.04 µM (active).

Consider `COc1cnn(-c2ccc(Br)cc2)c(=O)c1SCc1ccccc1`, for which the Potency is 13.1 µM (active).

For `Cc1ccc2cc(CCNC(=O)c3ccco3)c(=O)[nH]c2c1C`, the Potency was 0.826 µM (active).

For the compound `CCN1CCN(Cc2ccc(NC(=O)Nc3ccccc3Cl)cc2)CC1`, the Potency was 1.31 µM (active).

For `O=C(Nc1cc2c(cc1Cl)OCCCO2)c1ccco1`, the Potency was 3.69 µM (active).

Consider `Cc1ccc2c(c1)sc1nc(=O)n(-c3ccccc3)c(=O)n12`, for which the Potency is 0.131 µM (active).

As for `Nc1ccc2oc(-c3ccccc3Cl)cc(=O)c2c1O`, the Potency is 6.56 µM (active).

In the case of `Clc1ccccc1-c1nnc(-c2ccc3c(c2)OCO3)o1`, the Potency is 0.585 µM (active).

On to `Cc1ccsc1C(=O)OCC(=O)N1CCc2ccccc2C1`, for which the Potency was 3.29 µM (active).

Regarding `COc1ccc(/C=C/C(=O)N(C)C2CCCCC2)cc1Br`, the Potency was 9.27 µM (active).

Regarding `CC(=O)Nc1ccccc1C(=O)C(=O)Nc1ccc(C)c(C)c1`, the Potency is 5.21 µM (active).

Take `C=CCOc1cccc(/C=C/c2nc3ccccc3c(=O)[nH]2)c1`: the Potency is 0.826 µM (active).

For the compound `COc1ccc(NC(=O)Nc2ccccc2F)cc1Cl`, the Potency was 2.07 µM (active).

`COc1ccc(NC(=O)c2cc(C(C)C)on2)c(OC)c1`: the Potency is 3.69 µM (active).

Consider `O=C(NC(=O)c1ccc(Cl)cc1)OC1CCCCC1`, for which the Potency is 16.5 µM (active).

Regarding `O=C(c1cccc(C(F)(F)F)c1)C1CCCN(C(=O)CN2CCCC2=O)C1` (stereo unspecified), the Potency is 3.29 µM (active).

For `O=C(O)C1CC=CCC1C(=O)NCCc1csc(-c2ccccc2)n1` (stereo unspecified), the Potency is 18.5 µM (active).

As to `O=C1c2ccccc2S(=O)(=O)N1CC1CC(c2ccccc2Cl)=NO1` (stereo unspecified), the Potency is 4.14 µM (active).

As to `O=C1c2ccccc2S(=O)(=O)N1CC1CC(c2ccc(Cl)cc2)=NO1` (stereo unspecified), the Potency was 2.93 µM (active).

In the case of `O=C(COC(=O)Cn1cnc2ccccc21)Nc1ccc2c(c1)C(=O)c1ccccc1C2=O`, the Potency was 2.07 µM (active).

Regarding `COc1ccc(Nc2ncnc3c2c(C)c(C)n3CCO)cc1`, the Potency was 0.736 µM (active).

For `COc1ccccc1Nc1ncnc2c1c(C)c(C)n2CCO`, the Potency was 14.7 µM (active).

For the compound `Cc1c(C)n(CCO)c2ncnc(Nc3ccc(F)cc3)c12`, the Potency is 14.7 µM (active).
